HT1080 IDH1KD tx = kills HT-1080 cells with IDH1 knockdown. HT-1080 IDH1 knockdown viability, ATP luminescence, 48 h. Potency, µM (series often up to 46.1 µM), for inactives: top-dose activity, negative = toxicity, usual class: cytotoxic. actives 2% (n = 360,000). AID 686971;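 further: potency means the concentration at half of the fitted maximal effect; 0% = DMSO wells and -100% = cell-free medium wells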
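HT-1080-IDH1KD cells (IDH1 knocked down), 750/well in RPMI with 5% FBS, treated with compound 48 h at 37 degrees C. Viability by CellTiter-Glo luminescence, normalised to DMSO and no-cell wells; concentration-response curves classed.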
DT40 TDP1 CPT = growth inhibition of DT40 Tdp1-/-;hTDP1 cells with camptothecin (screen for TDP1 inhibitors); actives 12% (n = 420,000); AID 686979; Potency, µM (highest dose often 46.2 µM), inactives show top-dose activity change, negative = growth inhibition, most hits filed as inhibitors; chicken DT40 Tdp1-/-;hTDP1 cells + 20 nM CPT, ATP luminescence, 48 h; further: potency means the concentration at half of the fitted maximal effect; nearly all actives have a fitted effect of over 55% in size
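Cell growth measured by CellTiter-Glo luminescence after a minimum 48 h, 37 C compound exposure with 20 nM CPT in Tdp1-knockout DT40 cells stably expressing hTDP1, seeded 400/well; qHTS titration format.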
IL-1B inflam inh = inhibitors of inflammasome signaling (IL-1 beta secretion). THP-1 LPS/ATP IL-1B secretion, AlphaLISA, 16 h; stronger effect = lower value. activity change, % at 57.5 µM. actives 4.7% (n = 360,000). AID 743279; in the data active means activity change below about -50%; inconclusive means mostly about -30% to -49%
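THP-1 cells pretreated 1 hr with compounds (up to 57.5 uM final), then stimulated with LPS (250 ng/mL final) plus ATP (1.25 mM final); secreted IL-1B measured by AlphaLISA after 16 hr, decreased signal indicating inhibition.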
DT40 TDP1 no CPT = qHTS for Inhibitors of human tyrosyl-DNA phosphodiesterase 1 (TDP1): qHTS in cells in absence of CPT; DT40 Tdp1-/- hTDP1 cells, no CPT, ATP luminescence, 48 h; Potency, µM (titrated, usually from 46.2 µM), for the others: at the highest dose activity change, negative = growth inhibition, hits mostly inhibitors; actives 15% (n = 420,000); further: potency means the concentration at half of the fitted maximal effect; nearly all actives have a fitted effect of over 55% in size
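Camptothecin absent (DMSO only). Human TDP1-complemented DT40 knockout cells, 400 cells/well, 37 °C for minimum 48 hr; ATP measured via CellTiter-Glo, 30 min dark incubation, luminescence.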
HT1080NT lethal = kills 2HG-producing HT-1080-NT fibrosarcoma cells | Potency, µM (highest dose often 46.1 µM), for inactives: top-dose activity, negative = less viability, most hits filed as cytotoxic | AID 686970 | HT-1080-NT fibrosarcoma viability, CellTiter-Glo ATP luminescence, 48 h | actives 1.6% (n = 360,000);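 further: NT is the 2HG producing partner of a matched IDH1 knockdown line; potency means the concentration at half of the fitted maximal effect; 0% = DMSO-treated cells and -100% = media-only wells without cells; nearly all actives have a fitted effect of over 55% in size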
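HT-1080-NT fibrosarcoma cells (2HG-overproducing), 750 cells/well in RPMI with 5% FBS, dosed after 2 h and incubated 48 h at 37C. CellTiter-Glo luminescence normalized to DMSO and no-cell wells; concentration-response curves fitted and classed.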
* hit, by the source's call; ? = inconclusive; nt = no result given; [ ] = another dose, or the depositor's remark. Rows were chosen to be rich in hits. Some 19% of all compounds tested hit in one or more screens of this group. Unless noted, the call rests on the fitted dose curve; in most records, active means well fitted curve in the direction sought with a large enough effect; inconclusive means small, poorly fitted or top-dose-only effect, or another doubt; inactive means no such curve, though single readings can be large; an effect the other way counts as inactive or inconclusive. Unless noted, on the % scale 0 is the no-effect control and ±100 the full control effect.

SMILES | HT1080 IDH1KD tx | DT40 TDP1 CPT | IL-1B inflam inh | DT40 TDP1 no CPT | HT1080NT lethal
CCN1CCc2nc(N)sc2C1 | -2% | ? | -16 | 29µM* | -5%
CCCNC(=O)C1(C)CCCN(Cc2c3ccccc3nn2C)C1 (stereo unspecified) | -6% | 21µM* | 38 | 21µM* | 2%
CSc1nc(N)nc2c1ncn2CC(=O)NCCCc1ccccc1 | -2% | ? | 27 | 15µM* | -7%
c1csc(CCNc2ncnc3sc4c(c23)CCC4)c1 | ? | 3.7µM* | 17 | 8.2µM* | -26%
COc1ccc(OCC(=O)Nc2c(C(=O)N3CCN(c4ccccc4)CC3)oc3ccccc23)cc1 | nt | ? | nt | -10% | nt
COCCN(CC(=O)Nc1cccc(C)c1C)C(=O)c1cc(S(=O)(=O)N2CCCC2)ccc1C | 6% | -18% | -26 | -27% | 2%
O=C(O)c1cn(C2CCCCC2)c2ccccc2c1=O | 3% | 5% | -2 | -20% | 8%
N#Cc1ccc(CC(C(=O)O)N2Cc3ccccc3C2=O)cc1 (stereo unspecified) | 0% | -7% | 4 | -17% | 2%
COc1cccc(CN2CC(C(=O)NCCc3ccc(C)s3)CCC2=O)c1 (stereo unspecified) | 4% | 4% | -8 | 6% | -6%
Cc1csc2nc(COC(=O)c3ccc(F)cc3)cc(=O)n12 | nt | ? | nt | 16µM* | nt
O=C(NCc1c(Cl)cccc1Oc1ccccc1)c1ccccc1 | -22% | ? | nt | ? | -18%
Cc1ccccc1CN1CCc2c(OCC(=O)N3CCCc4ccccc43)cccc2C1=O | ? | 18µM* | ? | 18µM* | ?
Cc1ccc(C2C3=C(CC(C)(C)CC3=O)NC3=C2C(=O)c2ccccc23)cc1 (stereo unspecified) | -29% | 21µM* | -57* | 18µM* | ?
O=C(Cn1c(=O)oc2cc(S(=O)(=O)N3CCCCCC3)ccc21)Nc1cccc(C(F)(F)F)c1 | nt | 8.2µM* | nt | 9.2µM* | nt
Cc1ccc(C)c(N2CCN(C(=O)c3ccc4nsnc4c3)CC2)c1 | 9.2µM* | 12µM* | ? | 13µM* | 8.2µM*
Cc1noc(C)c1CSc1nc2ccccc2nc1NS(=O)(=O)c1ccc(Cl)cc1 | ? | 15µM* | 32 | 12µM* | ?
COc1cc([N+](=O)[O-])ccc1NC(=O)CCS(=O)(=O)c1ccc2c(c1)n(C)c(=O)c(=O)n2C | 17% | 5% | 1 | 7% | 18%
O=c1c2ccccc2oc2ccccc12 | nt | -5% | nt | -14% | nt
COc1ccc(N(CC(=O)NCCc2ccccc2)S(=O)(=O)c2ccccc2)c(OC)c1 | nt | 21µM* | nt | 21µM* | nt
CC1CCCN(S(=O)(=O)c2ccc(S(=O)(=O)N3CCCC3)cc2)C1 (stereo unspecified) | 9% | 16% | 7 | 0% | 12%
Cc1ccc(SCCC(=O)N/N=C/c2ccccc2O)cc1 | ? | 0.65µM* | 144 | 1.3µM* | -30%
COc1cccc(CN(C)C(=O)c2ccc(N3CCCC3)c([N+](=O)[O-])c2)c1 | -6% | 16µM* | -27 | 23µM* | 0%
Cc1ccc(Cc2nnc(SCC(=O)Nc3ccccc3)[nH]c2=O)cc1 | 3% | ? | 16 | -3% | 7%
Cc1ccc(N2CCN(S(=O)(=O)c3cc(C(=O)Nc4cc(Cl)cc(Cl)c4)ccc3F)CC2C)cc1 (stereo unspecified) | nt | ? | nt | 16µM* | nt
Cc1cccc(NC(=O)Nc2nnc(N(C)Cc3ccccc3)s2)c1 | nt | 15µM* | nt | ? | nt
SMILES | HT1080 IDH1KD tx | DT40 TDP1 CPT | IL-1B inflam inh | DT40 TDP1 no CPT | HT1080NT lethal
O=C(Cc1ccc(Cl)cc1)NNC(=O)C(=O)NC1CCCCC1 | -11% | 0% | -8 | -16% | 1%
CCCc1nnc(-c2cc(OC)c(OC)c(OC)c2)o1 | 4% | ? | 6 | 7% | 14%
CC1CCCCC1N(C)C1CCN(C(=O)CNC(=O)/C=C/c2cccc(Cl)c2)CC1 (stereo unspecified) | -3% | ? | -19 | ? | 10%
O=C1NC[C@H](CC2CCCCC2)N(CCC23CC4CC(CC(C4)C2)C3)C1=O | 22% | -8% | -2 | -16% | 1%
Cc1cccc(C)c1NC1=NCCCCC1 | 10% | 0% | -1 | 0% | 10%
COc1ccc(CCC(=O)OCC(=O)NCc2ccccc2)cc1 | 12% | -11% | 9 | -3% | 3%
COc1ccc(N(C)S(=O)(=O)c2cccc(C(=O)N(C)Cc3ccc(C)o3)c2)cc1 | -10% | ? | -19 | ? | -13%
COc1ccc(CNC(=O)[C@@H](NC(=O)C2CCN(C(=O)[C@@H](N)CC(C)C)CC2)C(C)C)cc1 | 6% | -7% | -12 | -9% | 7%
O=C(Nc1nc(-c2ccc3c(c2)OCO3)cs1)C1CC1 | 10% | 2.3µM* | -1 | 2.3µM* | 15%
CCCCn1c(N)c(N(CCOC)C(=O)c2cccc(-n3cnnn3)c2)c(=O)[nH]c1=O | -1% | -9% | 4 | -16% | -15%
Cc1cc2c(c(-c3cnccn3)c1)OC(CNC(=O)c1c(F)cccc1Cl)C2 (stereo unspecified) | nt | 10%[9.04 µM] | nt | ? | nt
CCOC(=O)[C@]12CCCC=C1N(Cc1ccc3c(c1)OCO3)C(=O)[C@H](CC(=O)N1CCCCC1)C2 | 5% | 13µM* | -2 | 15µM* | 3%
O=C(Nc1cccc(NC(=O)c2cccnc2)c1)c1ccccc1 | 5% | -21% | 3 | ? | 0%
Cc1cc2nc(-c3cccc(Br)c3)c(Cc3ccsc3)n2c(C)c1Br | -16% | ? | 24 | ? | -6%
CC(C)Cn1c(C23CC4CC(CC(C4)C2)C3)n[nH]c1=S | -22% | ? | 26 | ? | -16%
CCC(CO)NS(=O)(=O)c1cc(-c2nn(C)c(=O)c3ccccc23)ccc1C (stereo unspecified) | -9% | ? | 10 | -29% | -5%
CCOC(=O)C(=NCCOC)NNc1cc(Cl)ccc1Cl | 10% | -19% | 9 | ? | 6%
Cc1onc(-c2c(Cl)cccc2Cl)c1-c1nnc(-c2ccc(Cl)cc2)o1 | -28% | ? | -1 | 16µM* | -21%
O=C(CCN1C(=O)c2ccccc2S1(=O)=O)N1CCN(c2cccc(Cl)c2)CC1 | -6% | ? | 1 | 16µM* | -17%
C(#Cc1ccccc1)C[N+]1(CC#Cc2cccc3ccccc23)CCCC1 | ? | 0.65µM* | -62* | 0.058µM* | ?

Assay outcomes: PubChem, National Center for Advancing Translational Sciences (NCATS)
